High-throughput results: PubChem, National Center for Advancing Translational Sciences (NCATS)
HEK cytotox: Cytotoxic Profiling in HEK 293 Cell Line of Diverse Libraries Using Quantitative High-Throughput Screening; HEK 293 viability, ATP luminescence (CellTiter-Glo), 48-72 h; Potency, µM (series often up to 115 µM), inactives show at the top dose activity change, negative = cytotoxicity, hits mostly inhibitors; actives 6.6% (n = 94,000); AID 1345083, 2018; further: nearly all actives have a fitted effect of over 60% in size
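ATP-coupled CellTiter-Glo luminescence served as viability read-out, recorded 10 min after reagent addition at room temperature. HEK 293 cells, 250 cells/well, had been incubated with pintool-transferred compound for 48 or 72 hr at 37 degree Celsius.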
hNpr1 antagonist: Natriuretic polypeptide receptor (hNpr1) antagonism - Primary qHTS; Atrial natriuretic peptide receptor 1 (Homo sapiens), P16066; HEK293 hNpr1 GloSensor cGMP, ANP-stimulated luminescence; Potency, µM (series often up to 46.3 µM), for the others: top-dose activity change, negative = inhibition, most hits filed as inhibitors; actives 1.6% (n = 76,000); AID 1347048, 2019; calls by dose curve; further: nearly all actives have a fitted effect of over 60% in size
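Compound pre-incubated 30 min at room temperature on GloSensor-loaded HEK293 cells stably carrying hNpr1 and the pGS-40F cGMP biosensor. Stimulation uses hNppA at 0.1 nM final; luminescence is taken at baseline and 20 min post-agonist.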
FLuc inh: Firefly luciferase inhibition profiling of diverse chemical library using quantitative high-throughput screening | actives 2.5% (n = 76,000) | purified P. pyralis luciferase, luminescence, biochemical | Luciferin 4-monooxygenase (Photinus pyralis), P08659 | Potency, µM (series often up to 115 µM), most hits filed as inhibitors; further: nearly all actives have a fitted effect of over 65% in size
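Biochemical qHTS: compound (6-point titration) added to 10uM D-luciferin plus 10uM ATP in Tris acetate pH 7.5 buffer with Mg, Tween-20 and BSA, then purified enzyme at 10nM; light output imaged.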
NIH3T3 tox: Cytotoxic Profiling in NIH 3T3 Cell Line of Diverse Libraries Using Quantitative High-Throughput Screening; NIH 3T3 viability, CellTiter-Glo ATP luminescence, 48-72 h; Potency, µM (titrated, usually from 96.7 µM), for inactives: at the top dose activity change, negative = cytotoxicity, hits mostly inhibitors; AID 1345082, 2018; actives 4.3% (n = 94,000); further: nearly all actives have a fitted effect of over 55% in size
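Cells were seeded at 400 per well, treated with pin-transferred compound, and kept 48 or 72 hr at 37 °C before CellTiter-Glo addition and luminescence imaging of cellular ATP.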
SNCA expr inhib: Primary qHTS assay for inhibitors of alpha-synuclein gene (SNCA) expression. HEK-293 SNCA-luciferase knock-in, luminescence, 24 h. Potency, µM (highest dose often 57.2 µM), without a hit: at the highest dose activity change, negative = inhibition, actives largely listed as inhibitors. actives 0.17% (n = 140,000). AID 1671194, 2021;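 further: plate controls were DMSO cells for no effect and cell-free wells for full effect; nearly all actives have a fitted effect of over 45% in size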
HEK293 viab: GF-AFC viability counterscreen for inhibitors of alpha-synuclein gene (SNCA) expression | actives 0.12% (n = 150,000) | HEK-293-SNCA-luc viability, GF-AFC fluorescence, 24 h | Potency, µM (titrated, usually from 57.1 µM), without a hit: at the top dose activity change, negative = cytotoxicity, hits mostly cytotoxic;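 further: 0% = DMSO-treated cells and -100% = medium-only wells without cells; nearly all actives have a fitted effect of over 30% in size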
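HEK-293-SNCA-luc cells (1500/well) plated 24 h, then exposed 24 h to a dilution series; GF-AFC added 30 min at 37C, fluorescence 405/540 nm; normalised to medium-only and DMSO wells, Hill fit.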
The depositor's hits bear a star; i = inactive; ? = inconclusive; . = no result given; ! = a repeat was not active; [ ] = another dose, or the depositor's remark. A selection: hits, their analogues and other compounds. The true share with any hit is near 7.4%. Unless noted, the call rests on the fitted dose curve; in most records, active means well fitted curve in the direction sought with a large enough effect; inconclusive means small, poorly fitted or top-dose-only effect, or another doubt; inactive means no such curve, though single readings can be large; an effect the other way counts as inactive or inconclusive. Unless noted, on the % scale 0 is the no-effect control and ±100 the full control effect; potency means the concentration at half of the fitted maximal effect.

SMILES	HEK cytotox	hNpr1 antagonist	FLuc inh	NIH3T3 tox	SNCA expr inhib	HEK293 viab
O=C(NCc1ccccc1F)c1nc2cccnc2n(Cc2ccccc2)c1=O	79µM*	.	.	?	-26%	-7%
OCC1(Cc2cccc(Cl)c2)CCCN(Cc2nc(-c3ccc(F)cc3)cs2)C1 (stereo not given)	79µM*	-23%	i	?	-4%	10%
COc1ccc(-c2cc3nc4c(c(=O)n3[nH]2)CN(C(=O)Cc2ccc(NC(C)=O)cc2)CC4)cc1	?	0%	?	?	8.9µM*	5%
CCN1CCN(Cc2cc(C)cc(CN(C)Cc3ncc(C)[nH]3)c2C)CC1	?	-2%	40µM*	-26%	30%	-6%
CCC(=O)N1CCc2c(C(=O)Nc3ccc(C)cc3)cccc21	-23%	0%	i	-24%	1%	-5%
COc1ccc(C(=O)N2CCC(n3cc(-c4nc(C(C)C)no4)nn3)C2)cc1OC (stereo not given)	-8%	0%	i	-15%	18%	-9%
COc1ncccc1-c1cc2c(ccn2CC2CCN(C)CC2)c(N2CCOCC2)n1	89µM*	-13%[70.6 µM]	i	45µM*	-1%[87.6 µM]	5%[87.6 µM]
CCOc1ccc(CN2CCCC23Cc2ccccc2CNC3=O)cc1 (stereo not given)	?	.	.	-20%	-23%	-1%
O=C(Cc1c[nH]c2ncc(-c3ccsc3)cc12)NCc1cccnc1	?	-14%[70.6 µM]	i	?	26%[87.6 µM]	2%[87.6 µM]
CC(C)CCNC[C@H]1O[C@H](Cc2cc(-c3ccc(F)cc3)on2)CC[C@@H]1O	89µM*	?	?	50µM*	81%[87.6 µM]	-10%[87.6 µM]
Cc1ccc2nc([C@H]3CCN(Cc4ccc(S(C)(=O)=O)cc4)C3)[nH]c2c1	79µM*	-17%[70.6 µM]	i	-26%[174 µM]	3%[87.6 µM]	-5%[87.6 µM]
Cc1cccc(C(=O)NC2CCN(c3cc(-c4cccs4)[nH]n3)C2)c1 (stereo not given)	?	-16%	i	?	-12%	-2%
CN1c2cc(C(=O)N3CCN(c4ccccc4Cl)CC3)ccc2C(=O)N2CCCCC21 (stereo not given)	40µM*	0%	i	?	10%	-2%[12.5 µM]
O=[S+]([O-])(NC1CCCN(c2ccc3nnc(C4CC4)n3n2)C1)c1cccc(C(F)(F)F)c1 (stereo not given)	?	.	.	5.6µM*	.	.
Cc1ccc(-c2cc(C(=O)NCc3cccnc3)c3c(c2)ncn3C)cn1	i	-3%[70.6 µM]	i	100µM*	6%[87.6 µM]	9%[87.6 µM]
COc1cc(O)c2c(c1)C1=CC(O)C(O)CC1(C)OC2=O (stereo not given)	.	.	.	.	.	1%
Cc1ccc(S(=O)(=O)Nc2ccc(C)n(CC(=O)Nc3ccccc3)c2=O)cc1	-13%	6%	i	-2%	10%	7%
CCOc1ccccc1C(=O)N1CCN(c2cc(-c3cccs3)[nH]n2)CC1	40µM*	-23%	i	?	26%	5%
O=C(NCc1cccc(C(F)(F)F)c1)c1cn2cc(-c3ccc(C(F)(F)F)cc3)sc2n1	?	.	.	?	5%	?
